Screening results from PubChem.
ERK EGF block – qHTS Assay for Inhibitors of the ERK Signaling Pathway using a Homogeneous Screening Assay; Stimulation with EGF | HEK293-V1b, EGF-stimulated phospho-ERK AlphaScreen | Potency, µM (highest dose often 11.5 µM), inactives show top-dose activity change, negative = inhibition, usual class: inhibitors | actives 0.41% (n = 130,000); active = well fitted inhibition curve with a large enough effect;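 also: plate controls were stimulated vehicle wells for no effect and unstimulated vehicle basal for full effect; nearly all actives have a fitted effect of over 55% in size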
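Concentration-response of compounds against EGF-driven ERK phosphorylation in V1b-expressing HEK293 cells; 30 min preincubation, 5 min EGF, AlphaScreen detection; Normalized to DMSO basal and 25 nM EGF.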
An asterisk follows results filed as active; ! = not active in a repeat; [ ] = dose if it differs, or a comment. Only a selection was taken, and hits are over-represented in it overall. Potency is read from the fitted curve at half-maximal effect.

Screening COC(=O)N[C@@H](c1cccc(C)c1)C(C(C)=O)C(=O)OC (stereo not given in full) returned ERK EGF block -1.1%.
Screening Cc1onc(-c2ccccc2)c1C(=O)N/N=C/C=C/c1ccccc1 returned ERK EGF block 17.8µM*.
For COc1ccc2c(c1-c1c3c(cc(Br)c1OC)CCCC3)CCCC2 the results were ERK EGF block -8.2%.
Screening O=C(O)Cc1sc(-c2ccccc2Cl)nc1-c1ccccc1 returned ERK EGF block 4.6%.
`CCCn1c(-c2ccc(F)cc2)nc2c(NCCCN3CCOCC3)nc(C)nc21` gave ERK EGF block 3.0%.
Screening C=C(CO)C1Cc2c(ccc3c(=O)c4c(oc23)COc2cc(OC)c(OC)cc2-4)O1 (stereo not given) returned ERK EGF block -16.6%.
CC(/C=C/c1ccccc1)=N/NC(=O)C(O)c1ccccc1 (stereo not given) was read as ERK EGF block 5.6%.
C[C@@H]1C[C@H]2[C@H]3C[C@@H](F)C4=CC(=O)C=C[C@]4(C)[C@@]3(Cl)[C@@H](O)C[C@@]2(C)[C@@H]1C(=O)COC(=O)C(C)(C)C was read as ERK EGF block -3.3%[25.7 µM].
COc1ccc(Cl)cc1NC(=S)NNC(=O)C1(C)CC1(Cl)Cl (stereo not given) was read as ERK EGF block -15.4%.
COCC(=O)N1CCC2(CC1)CCN(C(c1ccccc1)c1ccccc1)CC2 was read as ERK EGF block -4.8%.
Nc1nc(-c2ccc(Cl)c(Cl)c2)c(-c2ccncc2)s1 was read as ERK EGF block 7.6%.
Screening CN1CCN(c2ncc3nc(-c4ccccc4)c(=O)n(-c4ccccc4)c3n2)CC1 returned ERK EGF block -2.7%.
`Cc1noc(C)c1-c1ccc2ncnc(NCc3ccccc3)c2c1` gave ERK EGF block 23.9%.
Screening COc1cccc(Cn2c(=O)c(-c3cccc(Cl)c3)nc3cncnc32)c1 returned ERK EGF block -2.0%.
Screening COC(=O)[C@@]1(Cc2ccc(OC)cc2)[C@H]2c3cc(C(=O)N4CCCC4)n(CCF)c3C[C@H]2CN1C(=O)c1ccccc1 returned ERK EGF block 5.3%.
Screening C[C@H]1/C=C\CC(=O)NCc2cccc(c2)CNC(=O)N[C@H]1c1ccccc1 returned ERK EGF block 0.2%.
CCN=C1S/C(=C\c2ccc(N3CCOCC3)cc2C)C(=O)N1CC was read as ERK EGF block 4.7%.
COc1cc(/C=N/N=C(N)N)ccc1OCc1ccc(Cl)cc1 was read as ERK EGF block 4.3%.
`NC(=NCCCCCCN=C(N)/N=C(\N)Nc1ccc(Cl)cc1)/N=C(\N)Nc1ccc(Cl)cc1` gave ERK EGF block 22.4µM*!.
CN(C)c1ccc(/C=C2\CCC/C(=C\c3ccccc3)C2=O)cc1 was read as ERK EGF block -4.4%.
For O=C(CSc1nnc(NC(=O)c2ccco2)s1)Nc1ccc2c(c1)OCCO2 the results were ERK EGF block -9.7%.
For Cc1nc2ccccc2nc1OCc1ccccc1 the results were ERK EGF block -3.1%.
CN1/C(=C\C(=O)CSc2nncn2C)C(C)(C)c2ccccc21 was read as ERK EGF block 1.7%.
Screening Cc1onc(-c2ccccc2)c1C(=O)N/N=C/c1ccco1 returned ERK EGF block -7.1%[57.5 µM].
`COC(=O)C(C(=O)OC)C(Cc1cc(F)cc(F)c1F)NC=O` (stereo not given) gave ERK EGF block -12.7%.
`COCCN1C(=O)/C(=C/c2ccc(N3CCCC3)cc2C)SC1=S` gave ERK EGF block 22.4µM*.
COCCCNC(=O)c1ccc2c3c(onc13)-c1ccccc1C2=O was read as ERK EGF block 31.6µM*.
For COc1ccccc1-c1cn[nH]c1-c1ccc(OCc2ccccc2)cc1O the results were ERK EGF block -10.3%[57.5 µM].
`CC(C)(S)[C@H](N)C(=O)O` gave ERK EGF block 2.0%.
Screening O=c1c(-c2ccc(F)cc2)nc2cnc(Nc3ccccc3)nc2n1Cc1cccs1 returned ERK EGF block 8.9%.
`O=C1C(Cl)=C(N2CCC(C(=O)O)CC2)C(=O)c2ccccc21` gave ERK EGF block -10.4%[57.5 µM].
`C=C[C@@]1(C)CC[C@H](O)[C@H]2C(=O)CCC[C@@H]21` gave ERK EGF block -3.6%.
`Cc1cccc(Nc2nc3ccccc3n3nnnc23)c1` gave ERK EGF block -3.7%.
`COc1ccc(/C=C/C(=O)c2cc(Cl)ccc2O)c(OC)c1` gave ERK EGF block 2.2%[57.5 µM].
Cc1nc(Nc2ccc(C(=O)O)cc2)nc(Nc2ccc(C(=O)O)cc2)c1[N+](=O)[O-] was read as ERK EGF block 6.3%.
`C[C@H]1C2=C3C(CC[C@H]4C(OCc5ccc(F)cc5C(F)(F)F)OC[C@](C)([C@@H]34)N(C(=O)OC(C)(C)C)C2)C2COC(=O)OCC21` (stereo not given in full) gave ERK EGF block -3.5%.
`CC[n+]1c(/C=C/c2ccc(N(C)C)cc2)ccc2ccccc21` gave ERK EGF block 2.7%.
Cc1ccc(S(=O)(=O)OCCc2ccccc2)cc1 was read as ERK EGF block -11.8%.
For COC1=C(Nc2ccc(OC)cc2)C(=O)c2ccccc2C1=O the results were ERK EGF block 12.6µM*.
For CC(=O)N1/C(=C/c2ccc(N(C)C)cc2)C(=O)c2ccccc21 the results were ERK EGF block 25.1µM*.
CN(C)c1ccc(C(c2ccc(N(C)C)cc2)c2ccc([N+](=O)[O-])cc2)cc1 was read as ERK EGF block 14.1µM*.
Screening Cc1nn(CC(=O)NCCc2ccccc2)c(C)c1[N+](=O)[O-] returned ERK EGF block -8.3%.
Screening COc1cccc(CS(=O)(=O)c2nnnn2CC(C)C)c1 returned ERK EGF block -11.8%.
For COc1ccc(Nc2ccnc(Nc3ccc(OC)cc3)n2)cc1 the results were ERK EGF block 35.5µM*.
For c1ccc2c(c1)CCN(c1ncnc3nc[nH]c13)C2 the results were ERK EGF block 8.0%.
`NCCC[C@@H](CC(=O)N[C@@H]1CCNC[C@H]1C(=O)N[C@H](CC(=O)N[C@@H](CCC(=O)O)CC(=O)O)Cc1c[nH]c2ccccc12)NC(=O)C[C@H](Cc1c[nH]c2ccccc12)NC(=O)[C@@H]1CNCC[C@H]1N` gave ERK EGF block -13.4%.
COc1ccc(NC(=O)N2CC3(CCN(C(=O)c4cnccn4)CC3)C2)cc1 was read as ERK EGF block 8.6%.
`NC(N)=NC(N)=Nc1cccc2ccccc12` gave ERK EGF block 4.2%[57.5 µM].
Screening COc1ccccc1CNc1ncncc1-c1ccccc1C returned ERK EGF block 8.2%.
Screening COc1cc2ncnc(Nc3cccc(Br)c3)c2cc1OC returned ERK EGF block 0.1µM*.
`CCOc1ccc2[nH]c3c(N4CCc5ccccc5C4)ncnc3c2c1` gave ERK EGF block 31.6µM*.
O=C1/C(=C/c2ccc(O)c(O)c2)SC(=S)N1Nc1ccccc1 was read as ERK EGF block 12.6µM*.
For COCCNc1cc(-c2ccccc2C(F)(F)F)ncn1 the results were ERK EGF block 25.2%.
